# “And” between values parts separate entries of the source, which are not always exact repeats. Equal values may be shown once. The panel holds about 79,000 compounds, 15% with a hit somewhere; the sample as a whole holds those more often. More than one record can exist for a structure, and the calls need not agree. The source made the active and inactive calls. Rule as the data show it: active = growth inhibition above about 70%; inactive = the rest.
# Columns and labels:
# [1] = NCI Yeast Anticancer Drug Screen. Data for the rad50 strain (AID 155);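 also: 0% = growth of vehicle-only cultures of the same strain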; conditions: S. cerevisiae rad50 strain growth inhibition; at 50.0 µM; stronger effect = higher value
# In short: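 Inhibition values express reduced yeast growth in compound-treated cultures relative to vehicle-treated controls.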
# [2] = NCI Yeast Anticancer Drug Screen. Data for the mec2-1 strain (AID 157); conditions: S. cerevisiae mec2-1 strain, at 50.0 µM, stronger effect = higher value
# In short: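 Readout is yeast growth inhibition, normalised to vehicle-treated controls, in the mec2-1 strain exposed to compound.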
# [3] = NCI Yeast Anticancer Drug Screen. Data for the sgs1 mgt1 strain (AID 161);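 also: 0% = growth of cultures given vehicle only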; conditions: S. cerevisiae sgs1 mgt1 strain, at 50.0 µM, stronger effect = higher value
# In short: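 Percent growth inhibition was derived by comparing compound-exposed mutant yeast with vehicle-exposed cultures. The strain carries alterations in DNA damage repair.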
# [4] = NCI Yeast Anticancer Drug Screen. Data for the cln2 rad14 strain (AID 165);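 also: 0% = growth equal to vehicle treated cultures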; conditions: S. cerevisiae cln2 rad14 strain, at 50.0 µM, stronger effect = higher value
# In short: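 Relative to vehicle controls, growth inhibition of compound-treated cln2 rad14 yeast was recorded.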
# [5] = NCI Yeast Anticancer Drug Screen. Data for the bub3 strain (AID 167); conditions: S. cerevisiae bub3 mutant strain, at 50.0 µM, stronger effect = higher value
# In short: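 Steps: expose the mutant yeast strain to compound; grow alongside vehicle-treated cultures; measure growth; express inhibition against the vehicle cultures.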
# [6] = NCI Yeast Anticancer Drug Screen. Data for the mlh1 rad18 strain (AID 175); conditions: S. cerevisiae mlh1 rad18 strain growth inhibition; at 50.0 µM; stronger effect = higher value
# In short: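 Test agents were incubated with a yeast strain of defined genotype (DNA damage repair defect). Inhibition of growth was derived by comparison with vehicle-exposed cultures.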
SMILES,growth inhibition [1],growth inhibition [2],growth inhibition [3],growth inhibition [4],growth inhibition [5],growth inhibition [6]
O=C(CCCOc1ccc(Cl)cc1Cl)NC(Cc1c[nH]c2ccccc12)C(=O)O (stereo not given),-1.3% (inactive) and 1.5% (inactive),0.15% (inactive) and -1.95% (inactive),4.3% (inactive) and -3.6% (inactive),19.1% (inactive) and 18.7% (inactive),-17.6% (inactive) and -17.1% (inactive),7.2% (inactive) and 10.7% (inactive)
CC(C)CC(NC(=O)COc1ccccc1Cl)C(=O)O (stereo not given),-9.6% (inactive) and 5.05% (inactive),15.5% (inactive) and 14.3% (inactive),3.4% (inactive) and 6.9% (inactive),-11.8% (inactive) and -9.2% (inactive),1.25% (inactive) and 7.15% (inactive),-8.75% (inactive) and -13.3% (inactive)
COc1ccc(C(O)c2nccn2C)c(OC)c1 (stereo not given),-17.6% (inactive) and -23.8% (inactive),-3.55% (inactive) and -10.8% (inactive),-0.3% (inactive) and -6.2% (inactive),14.7% (inactive) and 10.1% (inactive),20.1% (inactive) and 21% (inactive),5.35% (inactive) and -6.35% (inactive)
CC(=O)OCC1OC(Sc2nc(-c3ccc(C)cc3)c(C#N)c(=O)n2C2OC(COC(C)=O)C(OC(C)=O)C(OC(C)=O)C2OC(C)=O)C(OC(C)=O)C(OC(C)=O)C1OC(C)=O (stereo not given),5% (inactive) and -9.15% (inactive),7.65% (inactive) and -9.45% (inactive),-3.1% (inactive) and 20.9% (inactive),-32% (inactive) and 10.2% (inactive),7.2% (inactive) and 20.1% (inactive),-7.8% (inactive) and -34.5% (inactive)
CC(=O)OCC1OC(Sc2nc(-c3ccc(Cl)cc3)c(C#N)c(=O)n2C2OC(COC(C)=O)C(OC(C)=O)C(OC(C)=O)C2OC(C)=O)C(OC(C)=O)C(OC(C)=O)C1OC(C)=O (stereo not given),8.9% (inactive) and 6.85% (inactive),7.4% (inactive) and -3.8% (inactive),9.7% (inactive) and -9.1% (inactive),-18.6% (inactive) and -12.2% (inactive),9.75% (inactive) and -7.95% (inactive),2.8% (inactive) and -46.5% (inactive)
O=C(Nc1nn[nH]n1)c1nc(-c2ccccc2)cc(=O)[nH]1,-15.6% (inactive) and -10.2% (inactive),-3.75% (inactive) and 9.5% (inactive),7.35% (inactive) and 5.4% (inactive),-49.8% (inactive) and 1.15% (inactive),5.7% (inactive) and -5.95% (inactive),1.95% (inactive) and -2.25% (inactive)
COC(=O)C1OC(O[C@H]2CC[C@]3(C)[C@H]4CC=C5[C@@H]6CC(C)(C)CC[C@]6(C(=O)OC6OCC(O)C(O)C6OC6OC(C)C(OC7OCC(O)C(OC8OCC(O)C(O)C8O)C7O)C(OC7OCC(O)C(O)C7O)C6O)CC[C@@]5(C)[C@]4(C)CC[C@H]3C2(C)C)C(O)C(OC2OCC(O)C(O)C2O)C1O (stereo not given in full),18.1% (inactive) and 22.6% (inactive),7.8% (inactive) and 16.5% (inactive),18.6% (inactive) and 23.1% (inactive),18.1% (inactive) and 18.7% (inactive),30.2% (inactive) and 22.7% (inactive),26.2% (inactive) and 38% (inactive)
O=c1cc2oc3cc(O)c(O)cc3c(-c3ccccc3)c-2cc1O,-4.25% (inactive) and 15.2% (inactive),-16.1% (inactive) and 32.5% (inactive),-3.15% (inactive) and 25.9% (inactive),-5.9% (inactive) and -23.8% (inactive),-10.2% (inactive) and 15.9% (inactive),-4.15% (inactive) and 34.9% (inactive)
NC(CCCc1ccccc1)C(=O)O (stereo not given),7.05% (inactive) and 3.35% (inactive),-7.4% (inactive) and 0.65% (inactive),-5.15% (inactive) and 1.45% (inactive),-77% (inactive) and -22.5% (inactive),20.6% (inactive) and -1.2% (inactive),-26.9% (inactive) and -10% (inactive)
CC(=O)N(O)CCCCCNC(=O)CCC(=O)N(O)CCCCCNC(=O)CCC(=O)N(O)CCCCCN,12.6% (inactive) and 8% (inactive),-9.65% (inactive) and -0.45% (inactive),2.1% (inactive) and -5.3% (inactive),6.9% (inactive) and 5.75% (inactive),9.55% (inactive) and 0.5% (inactive),11.4% (inactive) and 4.05% (inactive)
Cc1ccc(C)c(NC(=O)CC2Sc3ccccc3NC2=O)c1 (stereo not given),-0.4% (inactive) and -7.3% (inactive),-25.8% (inactive) and -19.4% (inactive),8.4% (inactive) and -28.5% (inactive),21.9% (inactive) and 8.45% (inactive),26.3% (inactive) and 10.3% (inactive),-5.05% (inactive) and -88% (inactive)
CCc1cc(-c2ccc(OC)cc2)c(C#N)c(=S)n1C1OC(COC(C)=O)C(OC(C)=O)C(OC(C)=O)C1OC(C)=O (stereo not given),40% (inactive) and 5.75% (inactive),1.35% (inactive) and -4.9% (inactive),-10.4% (inactive) and -18.7% (inactive),-20.9% (inactive) and -29.4% (inactive),-0.9% (inactive) and 1.85% (inactive),11.2% (inactive) and 7.05% (inactive)
COc1ccc(C2c3cc(OC)c(OC)cc3CC(C(=O)O)C2C(=O)N(C)C)cc1OC (stereo not given),-2.05% (inactive) and -30.2% (inactive),8% (inactive) and -4.6% (inactive),35.3% (inactive) and -0.15% (inactive),26.6% (inactive) and 10.1% (inactive),4.7% (inactive) and -4% (inactive),13.1% (inactive) and 1.9% (inactive)
COC1C(C)OCOC2COCOC21 (stereo not given),17.4% (inactive) and -6.3% (inactive),2.2% (inactive) and -13.2% (inactive),4.15% (inactive) and -8.6% (inactive),0.5% (inactive) and -19.8% (inactive),9.05% (inactive) and -3.8% (inactive),7.4% (inactive) and -0.45% (inactive)
Nc1nc2nccnc2c(=O)[nH]1,-10.2% (inactive) and 6.15% (inactive),47% (inactive) and -1.65% (inactive),1.55% (inactive) and -5.7% (inactive),-18.6% (inactive) and -0.35% (inactive),-24.9% (inactive) and 1.45% (inactive),-15.2% (inactive) and -0.8% (inactive)
NC(C(=O)O)C(CC(=O)O)C(=O)O (stereo not given),1.8% (inactive) and 9.2% (inactive),-2.1% (inactive) and 11.2% (inactive),-1.95% (inactive) and -2.75% (inactive),-57% (inactive) and -40% (inactive),-10.9% (inactive) and -0.05% (inactive),16.4% (inactive) and 9.75% (inactive)
CC1C(=O)c2cc3c(cc2CCN(C)Cc2c1ccc1c2OCO1)OCO3 (stereo not given),13.9% (inactive) and 3.4% (inactive),-16.4% (inactive) and 5.75% (inactive),-10.2% (inactive) and 7.3% (inactive),-3.65% (inactive) and -3.7% (inactive),-29.9% (inactive) and -12.9% (inactive),-31.8% (inactive) and 14.6% (inactive)
Cc1ccc(C(O)c2nnc(C(O)c3ccc(C)cc3)nn2)cc1 (stereo not given),11.2% (inactive) and 33.9% (inactive),11.6% (inactive) and 29% (inactive),-3.55% (inactive) and 71% (active),9.45% (inactive) and 16.4% (inactive),18.9% (inactive) and 21.2% (inactive),18.8% (inactive) and 40.5% (inactive)
O=C1C(c2ccccc2)=C(c2ccccc2)C(c2ccccc2)=C1c1ccccc1,36.6% (inactive) and 12.2% (inactive),-3.9% (inactive) and 8.35% (inactive),15.8% (inactive) and 25.2% (inactive),-14% (inactive) and -2.4% (inactive),0.25% (inactive) and 12.2% (inactive),18.7% (inactive) and 8.9% (inactive)
CN(C)C(c1ccccc1)C1COC2Cc3ccccc3C1O2 (stereo not given),-8.1% (inactive) and -3.3% (inactive),-4.55% (inactive) and -11.4% (inactive),10.3% (inactive) and -2.85% (inactive),2.05% (inactive) and 6.35% (inactive),-27.2% (inactive) and -19.2% (inactive),-6.6% (inactive) and -23.6% (inactive)
